Screening data: PubChem, National Center for Advancing Translational Sciences (NCATS)
The list is not random: actives were taken first. Their share in the collection is about 9.3%.
NPC1 prom act – activators of NPC1 promoter. hit rate 2.4% among 320,000. Potency, µM (highest dose often 9.22 µM), most hits filed as activators. Huh7 NPC1 promoter luciferase reporter, 24 h; also: nearly all actives have a fitted effect of over 60% in size
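Readout is luciferase luminescence, reflecting NPC1 promoter activation in stably transfected Huh7 cells after 24 h compound exposure at 37 °C in reduced-serum medium with 10% FBS.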
ELG1 repair inh – ELG1-dependent DNA repair inhibition. Potency, µM (series often up to 46.1 µM), actives largely listed as inhibitors. HEK293T ELG1-luciferase reporter, luminescence, 16 h; DNA damage induced by 5-fluorouridine. AID 504467. hit rate 2.3% among 330,000; also: nearly all actives have a fitted effect of over 55% in size
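Luminescence from the luciferase reporter, measured 30 min after ONE-Glo reagent at room temperature, was the read-out. Beforehand, 2,000 cells per well were exposed for 16 hr at 37 °C to 5-fluorouridine together with compound or vehicle.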
FLuc modulator – inhibits or activates purified firefly luciferase, miR-21 counter-screen | Potency, µM (top dose mostly 57.5 µM), most hits filed as inhibitors | purified FLuc, Km substrates, luminescence inhibition | hit rate 6.9% among 360,000 | P08659; also: nearly all actives have a fitted effect of over 55% in size
Target sequence (P08659 whole entry, looked up): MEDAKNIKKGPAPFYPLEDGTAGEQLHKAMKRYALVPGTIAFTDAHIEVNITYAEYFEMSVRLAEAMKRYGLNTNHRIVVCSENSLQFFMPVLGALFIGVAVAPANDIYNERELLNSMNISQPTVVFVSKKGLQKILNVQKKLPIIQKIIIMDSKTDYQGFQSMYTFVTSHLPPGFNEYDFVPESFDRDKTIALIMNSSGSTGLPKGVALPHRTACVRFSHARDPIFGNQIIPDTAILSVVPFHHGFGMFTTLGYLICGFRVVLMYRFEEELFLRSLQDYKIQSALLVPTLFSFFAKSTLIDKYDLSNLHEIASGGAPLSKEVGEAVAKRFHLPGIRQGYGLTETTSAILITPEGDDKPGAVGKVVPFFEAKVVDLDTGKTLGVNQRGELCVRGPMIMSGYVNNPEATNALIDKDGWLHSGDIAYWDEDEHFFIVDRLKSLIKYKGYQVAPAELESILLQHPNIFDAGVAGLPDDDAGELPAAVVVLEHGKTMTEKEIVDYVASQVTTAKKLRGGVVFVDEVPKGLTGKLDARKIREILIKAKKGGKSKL
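Purified P. pyralis luciferase (10nM final) with 10uM D-luciferin and 10uM ATP (Km levels) in 50mM Tris acetate pH 7.5, 10mM Mg acetate, 0.01% Tween-20, 0.05% BSA; qHTS 6-point titration, ~60 µM downward; luminescence read.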
ELG1 genotoxic – inducers of genotoxicity in HEK293T ELG1-luciferase cells. Potency, µM (doses to about 46 µM), actives largely listed as activators. hit rate 1.3% among 330,000. HEK293T ELG1-luciferase reporter, luminescence, 16 h; also: nearly all actives have a fitted effect of over 60% in size
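16 hr compound incubation (37 °C, 5% CO2) of HEK293T cells carrying luciferase-tagged ELG1; luciferase then measured by ONE-Glo luminescence after 30 min at RT.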
SMN2 splice enh – SMN2 splice variant enhancement; Potency, µM (titrated, usually from 46.1 µM), actives largely listed as activators; HEK293 SMN2-luciferase splicing reporter, luminescence, 30-36 h; hit rate 2.8% among 210,000; also: nearly all actives have a fitted effect of over 55% in size
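qHTS luciferase splicing reporter: luminescence rises when SMN2 exon 7 is included in transfected HEK293 cells. Compound exposure lasted 30-36 h at 37C, with 4.5 mM final sodium butyrate as control, followed by a ONE-Glo read.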
Rab9 prom act – activates the Rab9 promoter | Huh7 Rab9 promoter-luciferase reporter, luminescence, 24 h | AID 485297 | Potency, µM (doses to about 9.22 µM), hits mostly activators | hit rate 2.8% among 320,000; also: nearly all actives have a fitted effect of over 60% in size
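Measured in stably transfected Huh7 cells bearing a Rab9 promoter–luciferase construct: 24 h compound treatment at 37 °C, followed by luminescence detection.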
Numbers stand for hits; - = inactive; ? = inconclusive; . = not tested or not shown; [ ] = remark or other dose. Calls follow the shape of the dose curve; as a rule, active = well fitted curve in the direction sought with a large enough effect; inconclusive = small, poorly fitted or top-dose-only effect, or another doubt; inactive = no such curve, though single readings can be large; an effect the other way counts as inactive or inconclusive.

SMILES | NPC1 prom act | ELG1 repair inh | FLuc modulator | ELG1 genotoxic | SMN2 splice enh | Rab9 prom act
CN1C(=O)c2cccc(NCCCN3C(=O)c4ccccc4C3=O)c2C1=O | - | - | - | - | - | -
Cc1ccc2nc(C(Cl)(Cl)Cl)nc(N/N=C/c3ccncc3)c2c1 | - | - | - | - | . | -
CC1CCCCN1C(=O)c1cc(S(=O)(=O)N2CCCCC2)c[nH]1 (stereo unspecified) | - | - | - | - | . | -
Cc1ccccc1CNC(=O)C1CCN(c2nn3cc(-c4ccc(F)cc4)nc3s2)CC1 | . | . | - | . | . | .
COc1ccc(C2SCCN2C(=S)Nc2ccc(Cl)cc2)cc1 (stereo unspecified) | - | - | - | - | - | -
COCCCNC(=O)c1cc(Nc2ccc(OC)cc2OC)nc2ccccc12 | - | - | 19µM | - | . | -
COc1cccc(/C=N/NC(=O)CN2CC(c3ccccc3)CC2=O)c1O (stereo unspecified) | - | - | 12µM | - | - | -
Cc1ccc(CSc2nnc(SCC(=O)N/N=C/C=C/c3ccccc3[N+](=O)[O-])s2)cc1 | - | ? | 1.35µM | - | - | -
N#Cc1c(N2CCOCC2)nsc1-c1ccc(C(F)(F)F)cc1 | ? | ? | 7.6µM | ? | . | ?
CCOc1ccccc1NC(=O)C1=C(C)Nc2ncnn2C1c1ccccn1 (stereo unspecified) | . | . | - | . | . | .
O=C(NCCc1ccccc1)c1ccc(-c2ccc(F)cc2)o1 | - | - | 21µM | - | - | -
CCOC(=O)CCc1c(C)c2ccc(OCC(=O)N(CC)CC)c(C)c2oc1=O | - | 18.4µM | - | - | . | -
CCC(=O)Nc1cccc(C(=O)/C=C/c2ccc(F)cc2)c1 | - | - | 15.1µM | - | - | -
Cc1ccc(Nc2nc(CSc3nnc(-c4cccnc4)n3-c3ccccc3F)cs2)cc1 | - | ? | 2.39µM | - | - | -
c1nc2ccc(Cc3ccc4nc[nH]c4c3)cc2[nH]1 | - | - | - | - | . | -
Cc1nn(C)cc1CNC(=O)c1cc2n(n1)C(C(F)(F)F)CC(c1cccs1)N2 (stereo unspecified) | - | 23µM | - | - | - | -
CCCC(=O)Nc1sc2c(c1C#N)CCCCC2 | 3.16µM | ? | 9.53µM | ? | 11.2µM | 2.82µM
CN(C)/N=C/c1c(O)ccc2ccccc12 | - | - | ? | - | - | -
O=C1COc2ccc(-c3csc(NCC4CCCO4)n3)cc2N1 (stereo unspecified) | - | ? | 17µM | - | - | -
CCc1ccc(/C=N/NC(=O)c2cc(-c3ccccc3OC)nc3ccccc23)s1 | - | 18.4µM | - | - | - | -
O=c1cc(-c2ccccc2)nc2nc(SCc3ccccc3)[nH]n12 | - | - | 27µM | - | - | -
O=C(NC1CCN(S(=O)(=O)c2ccccc2)CC1)c1cccc(F)c1 | - | - | - | - | . | -
COc1ccc(C)cc1Nc1nc(-c2c[nH]c3ccccc23)cs1 | - | - | ? | - | - | -
Cc1ccc(C[n+]2cc(-c3ccc(Cl)cc3)n3c2CCC3)cc1 | - | 4.6µM | - | - | . | -
Cc1c(NC(=O)c2cccc(NC(=O)c3ccco3)c2)cccc1C(=O)O | - | - | 19µM | - | - | -
SMILES | NPC1 prom act | ELG1 repair inh | FLuc modulator | ELG1 genotoxic | SMN2 splice enh | Rab9 prom act
Cc1cc(-c2csc3ncnc(N4CCN(C)CC4)c23)cc(C)c1C | - | - | - | - | . | -
CC[C@]12c3[nH]c4ccccc4c3CCN1C(=O)C(CC(=O)NCc1cccc(C(F)(F)F)c1)C[C@@H]2C(=O)N1CCN(C(=O)c2ccco2)CC1 (stereo partly specified) | . | ? | . | - | . | .
CCCc1nc2c(=O)n(C)c(=O)nc-2n(C)n1 | - | 4.61µM | - | - | - | -
O=C(Nc1ccc(Cl)cc1)c1ccc(CN2CCc3ccccc3C2)cc1 | - | ? | - | - | . | -
O=C(c1ccco1)N1CCN(C(=O)c2cn(-c3ccccc3)nc2-c2ccccc2)CC1 | - | ? | 6µM | - | . | -
COc1ccccc1CSc1nc2c(c(=O)n(C)c(=O)n2C)n1C | - | - | ? | - | . | -
O=C1CC(N2CCN(c3nc4ccccc4s3)CC2)C(=O)N1c1cccc(F)c1 (stereo unspecified) | - | - | - | - | - | -
COc1ccc(NC(=O)Cn2cc(S(=O)(=O)Cc3ccccc3)c3ccccc32)c(OC)c1 | - | 15µM | - | - | - | -
Cc1cccc(N2CC(C(=O)Nc3ccc(N4CCOCC4)cc3)CC2=O)c1C (stereo unspecified) | . | - | . | - | . | .
Clc1ccc(-c2csc(N3CCOCC3)n2)cc1 | ? | ? | 11µM | ? | 18µM | 3.2µM
CC(C)(C)OC(=O)CNC(=O)c1nc[nH]c1C(=O)NCc1ccc(CNC(=O)OC(C)(C)C)cc1 | - | ? | - | - | . | -
CCOC(=O)Nc1cccc(NC(=O)c2ccccc2F)c1 | - | - | ? | - | - | -
CCOc1ccc(NC(=O)Cn2ccn(-c3ccc(F)c(F)c3)c(=O)c2=O)cc1 | . | . | - | . | . | .
O=c1c(=Nc2ccccc2O)c(=O)c2ccccc12 | ? | ? | - | ? | 11.2µM | 3.55µM
